697 NFkB inh: lowers PMA/ionomycin-induced NF-kB signal in 697 B cells | AID 435022 | 330,000 tested, 0.33% active | 697 B-cell NF-kB luciferase reporter, 16 h | inhibition, % at 4 µM; in the data active = inhibition above about 35%
Jurkat NFkB inh: inhibitors of the PMA/ionomycin-induced NF-kB reporter in Jurkat cells | PMA/ionomycin-induced NF-kB luciferase reporter, luminescence | inhibition, % at 4 µM | 330,000 tested, 0.53% active | AID 435003; in the data active = inhibition above about 50%
Gli-Sufu antag: Gli-Sufu pathway antagonism; Sufu-KO-LIGHT fibroblasts, Gli luciferase reporter luminescence; inhibition, % at 5 µM; 340,000 tested, 0.74% active; AID 588413;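 active = inhibition above about 55%, limit read from the data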;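 also: 0% = DMSO-treated cells and 100% = wells with medium but no cells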
aSyn 5UTR inh: 5' untranslated region of α-synuclein, MLPCN primary screen. alpha-synuclein 5'UTR reporter, inhibitor activity. inhibition, % (tested at 7.5 µM). 300,000 tested, 0.82% active; in the data active = inhibition above about 60%;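 also: H4 neuroglioblastoma cells stably carrying SNCA 5'UTR luciferase fusion; 0% = DMSO wells and 100% = positive control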
Mdm2 MdmX PPI: disrupts the human Mdm2-MdmX interaction; inhibition, % at 8 µM; SaOS-2 split-luciferase Mdm2/MdmX complementation, luminescence; 330,000 tested, 3% active; O15151+Q00987; AID 485346;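 active = inhibition of at least 50% at 8 µM in the primary screen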
KLF5 inh: kruppel-like factor 5 inhibition; inhibition, % at 5 µM; DLD-1 KLF5 promoter-luciferase reporter, luminescence; AID 1700; 290,000 tested, 0.23% active;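 active = inhibition above a per-plate limit of that plate's mean compound inhibition plus 3 SD, cut at about 60% in these data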;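 also: 0% = DMSO wells and 100% = LY294002 at 200 µM; higher means less KLF5 promoter-driven luciferase light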
Gli antag conf: confirmation of Gli-SUFU pathway antagonists. inhibition, % at 5 µM. shares compounds with Gli-Sufu antag. 2,500 tested, 40% active. Sufu-KO-LIGHT cells, Gli luciferase reporter, luminescence;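 active = mean inhibition at 5 µM reaching about 45%, limit read from the data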;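 also: plate controls were DMSO-treated cells for no effect and wells lacking cells for full effect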
Gli cytotox: counter-screen for Gli-SUFU antagonists: cytotoxicity; Sufu-KO-LIGHT cells cytotoxicity, ATP luminescence; cytotoxicity, % at 5 µM; 2,500 tested, 32% active; AID 651994; shares compounds with Gli-Sufu antag;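 active = mean cytotoxicity at 5 µM above about 25%, limit read from the data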;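 also: cells exposed to compound overnight for roughly 16 to 18 hours; plate controls were DMSO wells with cells for no effect and medium without cells for full effect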
Wnt3a cs: inhibits Wnt3a reporter, counter-screen for Gli-SUFU antagonists; shares compounds with Gli-Sufu antag; Wnt-LIGHT cells, Wnt3a-driven luciferase reporter, luminescence; inhibition, % at 6.25 µM; 2,500 tested, 20% active; AID 651995;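 active = mean inhibition above about 25%, limit read from the data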
The depositor's hits bear a star; · = no result shown. Most compounds without a hit are left out; they make up all but 4.1% or so of the library.

SMILES	697 NFkB inh	Jurkat NFkB inh	Gli-Sufu antag	aSyn 5UTR inh	Mdm2 MdmX PPI	KLF5 inh	Gli antag conf	Gli cytotox	Wnt3a cs
COc1ccc(NC(=O)c2[nH]c(C)c(C(C)=O)c2C)cc1S(=O)(=O)N1CCOCC1	32	-1	7	-26	28	-6	·	·	·
COC(=O)c1ccn(CC(=O)NC2CCCCC2)n1	-8	-24	10	-9	-13	-18	·	·	·
C[C@@H]1CC=C[C@H]2[C@H]1C(=O)N(Cc1ccccc1)[C@H]2c1ccc(-c2ccc(N(C)C)cc2)cc1F	27	-2	-2	22	35	·	·	·	·
CCCC(=O)N1CCN(S(=O)(=O)c2cc(Cl)ccc2OC)CC1	0	-1	55*	3	28	16	5	11	-3
Cc1sc2ncnc(NCC3COc4ccccc4O3)c2c1C (centres undefined)	·	·	77*	2	·	-6	72*	34*	17
CCCCCCC1CC(CSc2ncn[nH]2)OC1=O (centres undefined)	-10	22	1	8	15	-6	·	·	·
O=C1C(Cc2cccc([N+](=O)[O-])c2)SC(=Nc2ccccc2)N1c1ccccc1 (centres undefined)	-10	-4	62*	14	-7	-9	19	24	-36
CC(=O)Nc1ccc(S(=O)(=O)N(Cc2ccccc2)C(C)C)cc1	-22	2	57*	1	-8	15	56*	12	19
O=C(Nc1nc2ccc(S(=O)(=O)N3CCCC3)cc2s1)c1ccccn1	-72	-12	-30	-13	40	-32	·	·	·
CC(C)C(NC(=O)c1c(F)cccc1F)C(=O)NCCc1ccc(S(N)(=O)=O)cc1 (centres undefined)	2	12	-21	9	-1	-16	·	·	·
Cc1cccc(NC(=O)NCCc2c[nH]c3ccccc23)c1	-93	-25	60*	-16	12	2	6	11	-14
O=C(Nc1c(Cl)cccc1Cl)C1CCN(C(=O)c2cccs2)CC1	-1	11	-10	5	-13	-8	·	·	·
O=C(N/N=C/c1cc(Cl)ccc1O)C(=O)Nc1ccccc1OC(F)(F)C(F)F	·	·	55*	·	·	-6	64*	46*	64*
CCCN(CCC)CC(O)Cn1cc(/C=C/C(=O)c2ccccc2)c2ccccc21 (centres undefined)	·	·	37	-10	·	-3	·	·	·
Clc1ccc(-n2cc(-c3ccc(Br)cc3)[n+]3c2CCCCC3)cc1	-6	-9	53	2	8	-20	68*	26*	-23
O=c1ccc(-c2ccc([N+](=O)[O-])cc2)nn1-c1ccccc1	-5	3	-5	7	10	-23	·	·	·
Cc1cc(C)c(NC(=O)CNC(=O)COC(=O)C2=COCCO2)c(C)c1	-3	-9	52	14	6	·	14	15	-3
Cc1ccc(OCC(=O)NCCNC(=O)c2ccccn2)cc1	10	2	7	12	2	-60	·	·	·
O=[N+]([O-])c1cccc(-c2nnc(C34CC5CC(CC(C5)C3)C4)o2)c1	-1	-9	77*	-7	-16	-3	11	7	-14
Cc1c(N2C(=O)c3cccc4cccc(c34)C2=O)cnn1C	-4	-17	6	1	6	-24	·	·	·
O=C(c1cc(COc2ccc3ncccc3c2)on1)N1CCC(O)CC1	-18	12	27	-53	1	-27	·	·	·
Cc1ccc(CNC(=O)CN(c2ccc(C)cc2)S(=O)(=O)c2c(C)n[nH]c2C)cc1	-5	3	57*	5	-9	-33	26	9	37*
CCOC(=O)c1c(C)[nH]c(C)c1S(=O)(=O)NCCCN1CCOCC1	2	1	3	-26	19	-20	·	·	·
CS(=O)(=O)N(CC(=O)Nc1cc(Cl)ccc1Cl)c1ccccc1	9	-8	3	13	-7	-9	·	·	·
O=C(CSCc1ccc(Cl)cc1)N/N=C/c1ccccc1	-22	6	51	17	7	-49	8	15	-3
SMILES	697 NFkB inh	Jurkat NFkB inh	Gli-Sufu antag	aSyn 5UTR inh	Mdm2 MdmX PPI	KLF5 inh	Gli antag conf	Gli cytotox	Wnt3a cs
CC1=CC(C)(C)N(S(=O)(=O)c2ccc(F)cc2)c2ccc(C)cc21	-51	49	0	8	47	-27	·	·	·
C[n+]1c2n(c3ccccc31)N=C(c1ccccc1)CS2	-29	0	60*	-48	14	-40	72*	28*	-13
Cn1c([N+](=O)[O-])cnc1N1CCN(c2nncs2)C1=O	8	0	-3	4	29	-25	·	·	·
O=C1CCCN1CN1CCCCC1	-15	-3	99*	-11	9	-24	13	22	-14
CCN(CC)C(=O)[C@H]1C[C@H](CC(=O)NCCCOC)C(=O)N2CCc3c([nH]c4cc(CCC(=O)N(C)C)ccc34)[C@]12C	11	·	-1	·	-5	·	·	·	·
CCCCCCN1Cc2ccccc2C1	-1	-6	-3	-117	-11	-22	·	·	·
O=C(Cc1nnc(NC(=O)c2ccccc2)s1)N/N=C/c1ccc(O)cc1	-7	6	53	1	15	-4	10	19	-36
O=C(CCN1C(=O)/C(=C/c2ccc3c(c2)OCO3)SC1=S)Nc1cccc(C(=O)O)c1	-3	10	11	-16	4	-8	·	·	·
CCc1c(C(C)=O)oc2ccc3c(C)cc(=O)oc3c12	25	-1	·	0	10	9	·	·	·
CCCC1=Nc2cc(C(=O)N3CCCC3)ccc2Sc2ccc(C)cc21	-9	-2	53	1	17	-16	34	3	15
Cc1ccc2ccc3ccc(C)nc3c2n1	-3	-1	53	72*	30	51	47*	13	-17
COc1ccc2oc(C(=O)Nc3ccc(C)cn3)c(C)c2c1	-119	-92	-98	-124	-53	·	·	·	·
COc1ccccc1/C=N/NC(=O)c1cc2c(OC)c(OC)ccc2[nH]1	-38	40	2	-61	25	57	·	·	·
COc1cccc(CNC(=O)C2CCN(S(=O)(=O)N3CCC4(CC3)OCCO4)CC2)c1	-12	-4	-13	10	11	-13	·	·	·

Compound activity from PubChem.
